Compounds with a hit are over-represented: about 2.1% of the library has one in this group of screens.
CASP6 VEID inh: blocks human caspase-6 cleavage activity | AID 686996 | P55212 | inhibition, % at 12.5 µM | purified caspase-6, Z-VEID-R110 cleavage fluorescence | hit rate 0.53% among 350,000;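 active = mean inhibition across replicates at least about 35%, with every replicate also reaching that limit, limit read from the data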;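 also: 0% = median of neutral control wells and 100% = no fluorescence left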
Target sequence (P55212 24-179 limits assumed): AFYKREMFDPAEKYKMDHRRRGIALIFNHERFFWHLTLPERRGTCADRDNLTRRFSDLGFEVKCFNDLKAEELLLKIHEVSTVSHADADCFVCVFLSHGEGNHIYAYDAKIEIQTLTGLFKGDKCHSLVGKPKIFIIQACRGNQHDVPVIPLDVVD
Target sequence (P55212 194-293 limits assumed): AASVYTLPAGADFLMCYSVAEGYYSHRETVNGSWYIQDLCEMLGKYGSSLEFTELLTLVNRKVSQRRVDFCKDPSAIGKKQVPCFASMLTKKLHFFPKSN
SIRT5 inh: sirtuin-5 (human) deacylase inhibition; AID 652115; hit rate 1.1% among 330,000; inhibition, % at 15 µM; Q9NXA8; Purified SirT5, succinyl-peptide AMC, trypsin-coupled fluorescence; in the data active = inhibition above about 15%
Target sequence (Q9NXA8 whole entry, looked up): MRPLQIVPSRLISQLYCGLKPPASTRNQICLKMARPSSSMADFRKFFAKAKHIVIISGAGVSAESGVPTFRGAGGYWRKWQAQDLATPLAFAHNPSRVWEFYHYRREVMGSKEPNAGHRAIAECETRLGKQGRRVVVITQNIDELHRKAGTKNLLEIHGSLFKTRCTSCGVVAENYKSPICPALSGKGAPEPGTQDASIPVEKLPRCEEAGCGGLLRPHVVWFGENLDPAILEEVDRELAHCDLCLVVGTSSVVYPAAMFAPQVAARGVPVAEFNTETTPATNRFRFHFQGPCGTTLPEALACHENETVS
PfHsp90 set2: inhibits growth of yeast expressing Plasmodium falciparum Hsp90 | inhibition, % at 9.4 µM | hit rate 0.32% among 310,000 | S. cerevisiae expressing PfHsp90, BacTiter-Glo ATP, 48 h; yeast lacking PDR1 and PDR3 efflux regulators;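 active = every replicate shows inhibition above about 80%, whatever the replicate mean, limit read from the data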;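 also: 0% = DMSO neutral controls and 100% = 20 µM radicicol positive controls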
NSD2 inh: NSD2 (human) methyltransferase inhibition; O96028; NSD2 peptide methylation, AlphaScreen, 120 min; inhibition, % at 12.5 µM; hit rate 0.54% among 310,000; AID 743445; in the data active = inhibition above about 50%
ARNT-TACC3 inh: disruptors of human ARNT/TACC3 interaction; hit rate 0.66% among 390,000; AID 623870; inhibition, % at 9.99 µM; Q9Y6A5; AlphaScreen His-ARNT PAS-B/GST-TACC3 binding, luminescence; TACC3 fragment carries E629A point mutation;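 active = mean inhibition of replicates at least 50% and at least half of replicates each reaching 50%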;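 also: 0% = complete ARNT plus TACC3 wells and 100% = ARNT alone without TACC3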
An asterisk follows results filed as active; ! = not confirmed by another sample.

Results for Cc1ccccc1NC(=O)CSc1nnc(-c2ccccn2)o1 ?
CASP6 VEID inh: 0; SIRT5 inh: -3; PfHsp90 set2: -24; NSD2 inh: -6

What do the screens show for `CC=Cc1ccc2n(c1=O)C[C@@H]1[C@@H](CO)[C@H](C(=O)NC3CCCC3)N(CCC)[C@H]21` (mixture of isomers)?
CASP6 VEID inh: 1; SIRT5 inh: 15*

Results for COc1ccccc1OCC(=O)NCC1CCCN(C(=O)c2ccccc2SC)C1 (stereo unspecified) ?
CASP6 VEID inh: -1; SIRT5 inh: -5; PfHsp90 set2: -2; NSD2 inh: 0; ARNT-TACC3 inh: -5

Results for COc1ccc(CNC(=O)C[C@@H]2C[C@H]3c4cc(NC(=O)C5CCC5)ccc4O[C@H]3[C@H](CO)O2)cc1 ?
CASP6 VEID inh: -2; SIRT5 inh: 1; ARNT-TACC3 inh: -7

Results for COc1ccccc1NC(=O)N[C@@H]1C=C[C@H](CC(=O)N[C@@H](C)c2ccccc2)O[C@@H]1CO ?
CASP6 VEID inh: -3; SIRT5 inh: -3

What do the screens show for `O=C(Nc1cc(F)ccc1F)N1CCCCN2[C@H](CO)[C@H](c3ccc(-c4ccccc4)cc3)[C@H]2C1`?
CASP6 VEID inh: -1; SIRT5 inh: 29*; ARNT-TACC3 inh: 13

How did Cc1[nH][nH]c(=O)c1C(c1ccc(-c2ccc(Cl)c(Cl)c2)o1)c1c(C)[nH][nH]c1=O do in these assays?
PfHsp90 set2: 0; ARNT-TACC3 inh: 61*

How did C[C@H](CO)N1C[C@H](C)[C@@H](CN(C)Cc2ccncc2)OCCCC[C@H](C)Oc2ccc(NC(=O)Nc3ccc4c(c3)OCO4)cc2C1=O do in these assays?
CASP6 VEID inh: 1; SIRT5 inh: 16*; ARNT-TACC3 inh: 0

How did CN(C)C(=O)c1cccc(-c2ccc3c(c2)[C@H]2[C@H](CCN2C(=O)c2ccncc2)[C@@H](CO)N3C)c1 do in these assays?
CASP6 VEID inh: -1; SIRT5 inh: 2; ARNT-TACC3 inh: -10

Results for COc1ccc(S(=O)(=O)Nc2ccc3c(c2)CC(=O)N([C@H](C)CO)C[C@H](C)[C@@H](CN(C)CC2CCCCC2)O3)cc1 ?
CASP6 VEID inh: 1; SIRT5 inh: 24*; ARNT-TACC3 inh: 0

How did CO[C@@H](CN(C)C(=O)c1ccc2c(c1)OCO2)[C@@H](C)CN([C@@H](C)CO)S(=O)(=O)c1ccc(F)cc1 do in these assays?
CASP6 VEID inh: 1; ARNT-TACC3 inh: -7

How did Cn1nc([N+](=O)[O-])nc1Sc1cccc2cccnc12 do in these assays?
CASP6 VEID inh: -2; PfHsp90 set2: -13; NSD2 inh: -6; ARNT-TACC3 inh: 63*

What do the screens show for `CC1=NN(c2nc3ccccc3[nH]2)C(=O)/C1=C/N(C)C`?
PfHsp90 set2: 81*; NSD2 inh: 1; ARNT-TACC3 inh: 68*

Results for CCNC(=O)C[C@@H]1CC[C@H]2[C@H](COc3ccc(NC(=O)c4ccc(F)cc4)cc3C(=O)N2C)O1 ?
CASP6 VEID inh: -4; SIRT5 inh: -2; ARNT-TACC3 inh: 4

What do the screens show for `CC1(C)C(/C=C/C=C/C=C/C=C2\N(CCCCS(=O)(=O)O)c3ccc4ccccc4c3C2(C)C)=[N+](CCCCS(=O)(=O)[O-])c2ccc3ccccc3c21`?
PfHsp90 set2: -14; ARNT-TACC3 inh: 65*

How did CC(C)(C)C(O)C(Cc1ccccc1Cl)n1cncn1 (stereo unspecified) do in these assays?
CASP6 VEID inh: 0; SIRT5 inh: 1; PfHsp90 set2: 92*; NSD2 inh: -1; ARNT-TACC3 inh: 0

Results for CN(C)CCCN(C(=O)c1ccco1)c1nc2ccc(F)cc2s1 ?
CASP6 VEID inh: 2; SIRT5 inh: 19*; PfHsp90 set2: -10; NSD2 inh: 5; ARNT-TACC3 inh: -1

What do the screens show for `Cc1ccnc(NC(=O)c2ccc(Cl)c(NC(=O)c3ccccc3F)c2)c1`?
NSD2 inh: 2

Results for O=C(Nc1nnc(-c2ccc(F)cc2)o1)c1cc(Cl)sc1Cl ?
PfHsp90 set2: 80*; NSD2 inh: -2; ARNT-TACC3 inh: 5

Results for CN(C)c1ccc(Nc2nc(N)c3ccccc3n2)cc1 ?
CASP6 VEID inh: -8; SIRT5 inh: -8; PfHsp90 set2: 60; ARNT-TACC3 inh: 50*

Results for COc1ccc(S(=O)(=O)N(C)C[C@@H]2OCCCC[C@H](C)Oc3ccc(NC(=O)CCCN(C)C)cc3C(=O)N([C@H](C)CO)C[C@@H]2C)cc1 ?
CASP6 VEID inh: 0; SIRT5 inh: -7; ARNT-TACC3 inh: -9

How did C[C@@H]1CCCCO[C@@H](CN(C)Cc2ccncc2)[C@@H](C)CN([C@@H](C)CO)C(=O)c2cc(NS(=O)(=O)c3cn(C)cn3)ccc2O1 do in these assays?
CASP6 VEID inh: 3; SIRT5 inh: -4; ARNT-TACC3 inh: 0

How did COc1ccc(NC(=O)Nc2ccc3c(c2)C(=O)N([C@@H](C)CO)C[C@@H](C)[C@@H](CN(C)Cc2ccc(C(F)(F)F)cc2)O3)cc1 do in these assays?
CASP6 VEID inh: 0; SIRT5 inh: 20*; ARNT-TACC3 inh: 11

What do the screens show for `COc1ccc2c3c(n(C)c2c1)[C@@H](CO)N(C(=O)c1ccccn1)CC31CN(C(=O)Cc2ccccc2)C1`?
CASP6 VEID inh: 1; SIRT5 inh: 0

What do the screens show for `COc1ccc(CN(C)C[C@H]2Oc3ccc(NC(=O)Cn4cnnn4)cc3C(=O)N([C@H](C)CO)C[C@@H]2C)cc1`?
CASP6 VEID inh: 2; SIRT5 inh: 0; ARNT-TACC3 inh: 24

What do the screens show for `[N-]=[N+]=NCc1ccccc1C[C@]1(C(=O)N2CCOCC2)COC(c2ccc(OCCCO)cc2)=N1`?
CASP6 VEID inh: 1; SIRT5 inh: 3; ARNT-TACC3 inh: 10

How did CCCCSCc1[nH]c(=O)[nH]c1C(=O)CCCCC(=O)OCC do in these assays?
PfHsp90 set2: 17; NSD2 inh: 0; ARNT-TACC3 inh: -5

What do the screens show for `CC(=O)OCC1=C(C(=O)O)N2C(=O)C(NC(=O)c3ccc(COc4ccc(Cl)cc4)o3)C2SC1` (stereo unspecified)?
CASP6 VEID inh: 60*; SIRT5 inh: -3; PfHsp90 set2: 2; NSD2 inh: 9; ARNT-TACC3 inh: 14

How did CCC(=O)Nc1ccc2c(c1)C(=O)N(C)[C@H]1CC[C@@H](CC(=O)NCc3ccccc3Cl)O[C@H]1CO2 do in these assays?
CASP6 VEID inh: 0; SIRT5 inh: 3; ARNT-TACC3 inh: -14

How did CC(C)NC(=O)N1CC2(C1)[C@H](c1ccccc1)[C@@H](CO)N2C(=O)C1CC1 do in these assays?
CASP6 VEID inh: 0; SIRT5 inh: -1

What do the screens show for `O=C(CCc1ccccc1O)N/N=C/c1ccc(Sc2cccc3cccnc23)o1`?
PfHsp90 set2: -5; NSD2 inh: 0; ARNT-TACC3 inh: 66*

Results for C[C@@H]1CCCCO[C@@H](CN(C)C(=O)c2ccccc2)[C@H](C)CN([C@H](C)CO)C(=O)c2cc(NS(=O)(=O)c3cccs3)ccc2O1 ?
CASP6 VEID inh: 5; SIRT5 inh: -5; ARNT-TACC3 inh: -1

What do the screens show for `CCCN(C)C[C@H]1Oc2cc(C#CCC3CCCC3)ccc2S(=O)(=O)N([C@H](C)CO)C[C@@H]1C`?
CASP6 VEID inh: -3; SIRT5 inh: 19*; ARNT-TACC3 inh: 24

Results for CN(C)c1ccc(/C=C2/SC(=O)N(CCN=C3NS(=O)(=O)c4ccccc43)C2=O)cc1 ?
CASP6 VEID inh: 0; SIRT5 inh: 18*; PfHsp90 set2: -45; NSD2 inh: -2; ARNT-TACC3 inh: -3
